Measured values as given in PubChem BioAssay (EPA / NIEHS).
“And” between values parts separate entries of the source, which are not always exact repeats. Equal values may be shown once. Inconclusive results are not listed. Some compounds were tested as several samples or in several runs, with calls that do not always agree. The source made the active and inactive calls. Rule for the calls, unless noted: active = hit-call score of the fitted dose curve at least 0.9, where 1 is the maximum; inactive = score below 0.9.

Experiments:
[1] = read-out: Transforming growth factor beta 1 (TGFb1), TGFB1 (gene 7040); test: BSK_BE3C_TGFb1: BioMAP Diversity Plus: BE3C Assay for Transforming growth factor beta 1 (TGFb1) Biomarker Activity (AID 2283036); details: primary human bronchial epithelial cells; actives raise or lower the signal
Summary of the method: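 Bronchial epithelial primary cells are treated with test chemical, then TGF-b1 is quantified by ELISA after 24 hours. Values derive from bidirectional fitting against DMSO, with cytotoxicity checked by SRB staining in parallel cultures.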

[2] = read-out: Tissue plasminogen activator (tPA), PLAT (gene 5327); test: BSK_BE3C_tPA: BioMAP Diversity Plus: BE3C Assay for Tissue plasminogen activator (tPA) Biomarker Activity (AID 2283041); details: primary human bronchial epithelial cells; actives raise or lower the signal
Summary of the method: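 Gain- or loss-of-signal in tPA, measured by ELISA, derived by bidirectional fitting against DMSO. Cells: human primary bronchial epithelial; read at 24 h after chemical dosing.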

[3] = read-out: Human Leukocyte Antigen - DR isotype (HLADR), HLA-DRA (gene 3122); test: BSK_CASM3C_HLADR: BioMAP Diversity Plus: CASM3C Assay for Human Leukocyte Antigen - DR isotype (HLADR) Biomarker Activity (AID 2283043); details: primary human coronary artery smooth muscle cells; actives raise or lower the signal;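 note: cell-surface HLA-DR protein level quantified by ELISA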
[4] = read-out: Macrophage colony-stimulating factor (MCSF), CSF1 (gene 1435); test: BSK_CASM3C_MCSF: BioMAP Diversity Plus: CASM3C Assay for Macrophage colony-stimulating factor (MCSF) Biomarker Activity (AID 2283044); details: primary human coronary artery smooth muscle cells; actives raise or lower the signal;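 note: M-CSF protein amount quantified by ELISA after 24 h exposure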
[5] = BSK_CASM3C_SRB: Viability Assessment in the BioMAP Diversity Plus: CASM3C Assay (AID 2283050); details: primary human coronary artery smooth muscle cells
[6] = read-out: Thrombomodulin, THBD (gene 7056); test: BSK_CASM3C_Thrombomodulin: BioMAP Diversity Plus: CASM3C Assay for Thrombomodulin Biomarker Activity (AID 2283051); details: primary human coronary artery smooth muscle cells; actives raise or lower the signal;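 note: thrombomodulin protein level measured by ELISA 24 h after dosing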
[7] = read-out: Vascular cell adhesion molecule 1 (VCAM1), VCAM1 (gene 7412); test: BSK_CASM3C_VCAM1: BioMAP Diversity Plus: CASM3C Assay for Vascular cell adhesion molecule 1 (VCAM1) Biomarker Activity (AID 2283055); details: primary human coronary artery smooth muscle cells; actives raise or lower the signal;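 note: VCAM-1 protein level quantified by ELISA on the cells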
[8] = read-out: TIMP metallopeptidase inhibitor 2 (TIMP2), TIMP2 (gene 7077); test: BSK_KF3CT_TIMP2: BioMAP Diversity Plus: KF3CT Assay for TIMP metallopeptidase inhibitor 2 (TIMP2) Biomarker Activity (AID 2283071); details: primary human keratinocytes with fibroblasts; actives raise or lower the signal
Summary of the method: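 Chemicals were dosed onto human skin primary co-cultures of keratinocytes and foreskin fibroblasts, and TIMP-2 was measured by ELISA after 24 hours. Activity in either direction was fitted relative to DMSO.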

[9] = read-out: Interleukin-8 (IL8), CXCL8 (gene 3576); test: BSK_LPS_IL8: BioMAP Diversity Plus: LPS Assay for Interleukin-8 (IL8) Biomarker Activity (AID 2283078); details: primary human HUVEC with PBMC; actives raise or lower the signal
Summary of the method: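 Human umbilical vein endothelial cells co-cultured with PBMC were stimulated with LPS; IL-8 levels were measured by ELISA 24 h after chemical dosing. Activity was fitted bidirectionally against DMSO as negative control and baseline.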

[10] = read-out: Interleukin-1 alpha (IL1a), IL1A (gene 3552); test: BSK_LPS_IL1a: BioMAP Diversity Plus: LPS Assay for Interleukin-1 alpha (IL1a) Biomarker Activity (AID 2283080); details: primary human HUVEC with PBMC; actives raise or lower the signal
Summary of the method: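 Human umbilical vein endothelial cells co-cultured with peripheral blood mononuclear cells were LPS-stimulated and exposed to test chemicals for 24 h. IL-1 alpha was quantified by ELISA, with bidirectional curve fitting against DMSO as the negative control and baseline.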

[11] = read-out: Monocyte Chemoattractant Protein-1 (MCP1), CCL2 (gene 6347); test: BSK_LPS_MCP1: BioMAP Diversity Plus: LPS Assay for Monocyte Chemoattractant Protein-1 (MCP1) Biomarker Activity (AID 2283081); details: primary human HUVEC with PBMC; actives raise or lower the signal;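 for AC50: co-culture stimulated with LPS; secreted MCP-1 protein quantified by ELISA in culture supernatant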
Summary of the method: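 HUVEC plus PBMC co-culture (human primary cells, LPS system) exposed to test chemical for 24 h; MCP-1 measured by ELISA. Bidirectional curve fitting against DMSO baseline; parallel SRB total-protein staining flags overt cytotoxicity.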

[12] = BSK_LPS_PGE2: BioMAP Diversity Plus: LPS Assay for Prostaglandin E2 (PGE2) Biomarker Activity (AID 2283082); details: primary human HUVEC with PBMC; actives raise or lower the signal;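 for AC50: secreted prostaglandin E2 measured by ELISA in LPS-stimulated co-culture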
Summary of the method: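 Compounds were added to the LPS co-culture of endothelium and PBMC, and PGE2 was measured by ELISA after 24 h. Responses in either direction were fitted with DMSO as baseline.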

CD38, CD38 (gene 952) = test: BSK_SAg_CD38: BioMAP Diversity Plus: SAg Assay for CD38 Biomarker Activity (AID 2283087); details: primary human HUVEC with PBMC; actives raise or lower the signal
Summary of the method: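 CD38 quantified by ELISA (fluorescence) in a superantigen-activated endothelial cell–PBMC co-culture at 24 h post-dose. Activity fitted in both directions relative to DMSO; parallel SRB and Alamar Blue cytotoxicity read-outs.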

CD69, CD69 (gene 969) = test: BSK_SAg_CD69: BioMAP Diversity Plus: SAg Assay for CD69 Biomarker Activity (AID 2283089); details: primary human HUVEC with PBMC; actives raise or lower the signal;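 for AC50: cell surface CD69 protein quantified by ELISA with fluorescence detection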
Summary of the method: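 HUVEC co-cultured with PBMC were dosed with chemical, and CD69 was measured by ELISA with fluorescence read-out 24 h later. Bidirectional curve fitting used DMSO as negative control and activity baseline.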

[13] = read-out: Monocyte Chemoattractant Protein-1 (MCP1), CCL2 (gene 6347); test: BSK_SAg_MCP1: BioMAP Diversity Plus: SAg Assay for Monocyte Chemoattractant Protein-1 (MCP1) Biomarker Activity (AID 2283090); details: primary human HUVEC with PBMC; actives raise or lower the signal
Summary of the method: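 Values derive from bidirectional fitting of ELISA-measured MCP1 against DMSO controls. Readings were taken 24 h after dosing human vascular endothelial cells co-cultured with peripheral blood mononuclear cells under superantigen stimulation.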

[14] = read-out: E-selectin (Homo sapiens) (UniProt P16581); test: BSK_SAg_Eselectin: BioMAP Diversity Plus: SAg Assay for Eselectin Biomarker Activity (AID 2283091); details: primary human HUVEC with PBMC; actives raise or lower the signal
Summary of the method: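 HUVEC co-cultured with PBMC, compound dosed then read at 24 h; E-selectin measured by ELISA. Activity fitted bidirectionally against DMSO as negative control and baseline.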

[15] = read-out: Monokine induced gamma interferon (MIG), CXCL9 (gene 4283); test: BSK_SAg_MIG: BioMAP Diversity Plus: SAg Assay for Monokine induced gamma interferon (MIG) Biomarker Activity (AID 2283092); details: primary human HUVEC with PBMC; actives raise or lower the signal
Summary of the method: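 HUVEC plus human PBMC co-culture, chemicals dosed and MIG (CXCL9) quantified by ELISA at 24 h. Bidirectional curve fitting against DMSO as negative control and baseline, so both gain and loss of signal count as activity.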

[16] = BSK_SAg_Proliferation: Cell Proliferation Assessment in the BioMAP Diversity Plus: SAg Assay (AID 2283095); details: primary human HUVEC with PBMC;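 note: relative cell number as total protein by SRB absorbance in sub-confluent culture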
Summary of the method: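 Absorbance of sulforhodamine B at 560 nm reports total protein in a human vascular endothelial/PBMC co-culture after 96 h chemical exposure. Gain or loss of signal is fitted in both directions against DMSO.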

[17] = biological target: Estrogen receptor beta (Homo sapiens) (UniProt Q92731); test: OT_ER_ERbERb_0480: Odyssey Thera (OT) 8-hour HEK293T Protein-Complementation Assay for Estrogen Receptor-beta/-beta Homodimer (AID 2283357; active = hit-call score of the fitted dose curve at least 0.9, where 1 is the maximum;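 note: active means signal gain over DMSO baseline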)
Chain of Estrogen receptor beta (Homo sapiens) (Q92731 whole entry, looked up, the tested form may be a part): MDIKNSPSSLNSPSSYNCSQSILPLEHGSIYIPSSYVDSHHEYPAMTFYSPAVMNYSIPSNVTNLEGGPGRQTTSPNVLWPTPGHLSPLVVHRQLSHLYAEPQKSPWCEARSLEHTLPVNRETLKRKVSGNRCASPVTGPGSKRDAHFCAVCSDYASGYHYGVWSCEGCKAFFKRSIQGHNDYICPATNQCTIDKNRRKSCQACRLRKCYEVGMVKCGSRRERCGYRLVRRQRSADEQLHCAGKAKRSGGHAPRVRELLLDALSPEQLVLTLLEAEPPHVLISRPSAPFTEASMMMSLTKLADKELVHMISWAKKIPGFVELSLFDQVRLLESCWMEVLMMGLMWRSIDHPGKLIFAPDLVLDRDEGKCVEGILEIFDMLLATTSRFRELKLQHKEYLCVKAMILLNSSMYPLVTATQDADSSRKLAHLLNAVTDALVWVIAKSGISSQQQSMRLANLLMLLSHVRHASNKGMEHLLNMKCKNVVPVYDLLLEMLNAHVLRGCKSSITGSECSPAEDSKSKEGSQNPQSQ
Summary of the method: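 Homodimerization of ER-beta LBD measured by protein-fragment complementation in HEK293T; 8 h dosing; fixed, Draq5 counterstain; fluorescence intensity gain over DMSO baseline, positive fitting direction; laser scanning cytometry.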

[18] = biological target: Retinoic acid receptor RXR-alpha (Homo sapiens) (UniProt P19793); test: OT_NURR1_NURR1RXRa_0480: Odyssey Thera (OT) 8-hour HEK293T Protein Complementation Assay for Nurr1/retinoid X receptor (RXR) (AID 2283385; active = hit-call score of the fitted dose curve at least 0.9, where 1 is the maximum)
Chain of Retinoic acid receptor RXR-alpha (Homo sapiens) (P19793 whole entry, looked up): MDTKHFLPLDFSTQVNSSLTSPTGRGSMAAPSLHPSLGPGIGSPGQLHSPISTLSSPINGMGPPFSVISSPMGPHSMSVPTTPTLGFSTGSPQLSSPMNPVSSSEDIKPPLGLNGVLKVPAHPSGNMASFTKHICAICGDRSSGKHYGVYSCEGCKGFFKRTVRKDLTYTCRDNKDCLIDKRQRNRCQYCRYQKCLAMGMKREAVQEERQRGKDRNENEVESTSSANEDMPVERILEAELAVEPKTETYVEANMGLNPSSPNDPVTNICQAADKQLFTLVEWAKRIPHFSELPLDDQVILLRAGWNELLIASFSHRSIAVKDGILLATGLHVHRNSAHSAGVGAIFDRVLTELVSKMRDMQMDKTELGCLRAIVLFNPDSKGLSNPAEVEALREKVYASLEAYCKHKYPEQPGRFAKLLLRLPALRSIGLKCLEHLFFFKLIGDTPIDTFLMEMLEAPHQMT
Summary of the method: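 Interaction of bait and prey reconstitutes a functional reporter, whose fluorescence was measured in HEK293T cells dosed with compound for 8 hours. Signal gain relative to DMSO defined the single endpoint.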

Measured: AC50

Chain of E-selectin (Homo sapiens) (P16581 whole entry, looked up): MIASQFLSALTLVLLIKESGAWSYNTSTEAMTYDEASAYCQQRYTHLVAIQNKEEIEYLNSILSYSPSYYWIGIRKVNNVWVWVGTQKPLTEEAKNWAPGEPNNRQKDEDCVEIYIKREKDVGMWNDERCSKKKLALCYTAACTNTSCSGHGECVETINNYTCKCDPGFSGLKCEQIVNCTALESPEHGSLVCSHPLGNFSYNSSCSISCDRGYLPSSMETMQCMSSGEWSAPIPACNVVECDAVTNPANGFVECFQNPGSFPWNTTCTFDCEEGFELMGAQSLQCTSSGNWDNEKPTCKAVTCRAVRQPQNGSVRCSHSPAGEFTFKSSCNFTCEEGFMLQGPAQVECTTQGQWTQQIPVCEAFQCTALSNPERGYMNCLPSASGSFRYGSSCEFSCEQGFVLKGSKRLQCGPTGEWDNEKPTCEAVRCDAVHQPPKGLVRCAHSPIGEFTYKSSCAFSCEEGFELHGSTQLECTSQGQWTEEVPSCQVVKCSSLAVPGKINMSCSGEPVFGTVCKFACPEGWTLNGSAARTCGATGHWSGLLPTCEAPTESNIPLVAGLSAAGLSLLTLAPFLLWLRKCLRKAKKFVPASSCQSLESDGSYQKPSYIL

CC1(C)[C@H](C(=O)O[C@H](C#N)c2cccc(Oc3ccccc3)c2)[C@@H]1C=C(Br)Br
active: [1] 1.2 µM | [3] 11.1 µM | [6] 8.23 µM | [7] 3.97 µM | [8] 0.298 µM | [12] 1.67 µM and 92.9 nM | CD38, CD38 (gene 952) 2.42 µM | CD69, CD69 (gene 969) 2.07 µM | [14] 1.52 µM | [16] 3.97 µM
inactive: [1] | [2] | [3] | [4] | [5] | [6] | [7] | [8] | [9] | [10] | [11] | CD38, CD38 (gene 952) | CD69, CD69 (gene 969) | [13] | [14] | [15] | [16] | [17] | [18]

Nc1ccccc1
inactive: [18]

O=C(NCNC(=O)NC1C(=O)NC(=O)N1CO)NC1C(=O)NC(=O)N1CO (stereo not given)
inactive: [18]

CC(=O)c1cc2c(cc1C)C(C)(C)C(C)CC2(C)C (stereo not given)
active: [17] 5.28 µM | [18] 82.1 µM

CCc1cc(C)cc(CC)c1-c1c(OC(=O)C(C)(C)C)n2n(c1=O)CCOCC2
active: [2] 5.24 µM | [3] 3.97 µM | [4] 0.975 µM | [8] 3.97 µM | [9] 0.016 µM
not listed: [17] | [18]
inactive: all other assays above

O=C1C=CC(=O)C=C1
active: [2] 34.9 µM | [3] 10.9 µM and 20 µM | [4] 12.1 µM | [5] 4.88 µM | [6] 8.44 µM and 20 µM | [7] 9.42 µM and 24.7 µM | [8] 28.7 µM and 12.4 µM | [9] 23.6 µM | [10] 30.6 µM | [11] 32.6 µM | [12] 31.7 µM | CD38, CD38 (gene 952) 30.4 µM and 25.7 µM | CD69, CD69 (gene 969) 20 µM and 22.9 µM | [13] 31.4 µM | [14] 30.7 µM and 25.2 µM | [15] 35.6 µM | [16] 6.38 µM and 3.38 µM
inactive: [1] | [2] | [4] | [5] | [9] | [10] | [11] | [12] | [13] | [15]

Cc1ccc(C)c2ccccc12
inactive: [17] | [18]

COC(C)(C)CCC[C@H](C)C/C=C/C(C)=C/C(=O)OC(C)C
active: [2] 9.71 µM | [3] 20 µM | [4] 13.7 µM | [6] 14.3 µM | [7] 20 µM | [8] 9.64 µM | [9] 33.5 µM | [10] 36.4 µM | [11] 29.6 µM | CD38, CD38 (gene 952) 30.4 µM | CD69, CD69 (gene 969) 18 µM | [13] 20 µM | [14] 20 µM | [16] 28.6 µM
inactive: [1] | [5] | [12] | [15]

CC(C)[C@@H](C(=O)O[C@@H](C#N)c1cccc(Oc2ccccc2)c1)c1ccc(Cl)cc1
inactive: [17]

O=[N+]([O-])c1ccc(Cl)cc1
not listed: [18]
inactive: all other assays above

O=S(=O)(O)OOS(=O)(=O)O
inactive: [17] | [18]

CCOC(=O)COc1ccc(Cl)cc1Cl
inactive: [18]

O=c1c2ccccc2c(=O)c2c1cc(Cl)c1[nH]c3c([nH]c12)c(Cl)cc1c(=O)c2ccccc2c(=O)c13
active: [6] 6 µM
not listed: [17] | [18]
inactive: all other assays above

C=CC(=O)OCCO
inactive: [17]
